ALR H2O2 inh: blocks human ALR sulfhydryl oxidase activity. purified ALR, DTT oxidation, H2O2 HRP-luminol luminescence. inhibition, % (no concentration beside the values). 290,000 tested, 3.8% active. AID 485317;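 active = mean replicate inhibition above about 79%, with every replicate also reaching it, limit read from the data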
GC-A act: GC-A (human) enzyme activation. activation, % at 10 µM. P16066. AID 1671463. 370,000 tested, 0.14% active. HEK293 GC-A cells, cGMP TR-FRET, EC30 ANP; 0% at EC30 ANP, 100% saturating ANP; in the data active = activation above about 40%
HDAC3 inh: inhibitors of human histone deacetylase 3; O15379; inhibition, % at 8.3 µM; recombinant HDAC3, fluorogenic peptide/trypsin coupled, fluorescence; 320,000 tested, 0.15% active; in the data active = inhibition above about 26%, passing the limit was not always enough
GC-B act: GC-B (human) receptor activation | HEK293-GC-B cells, CNP EC30, cGMP TR-FRET; 0% at EC30 CNP, 100% saturating CNP | activation, % at 10 µM | 370,000 tested, 0.11% active;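 active = activation at 10 µM reaching about 35% in either raw or pattern-adjusted values, limit read from the data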
Hits are given with their value. The entries come from a sample that favours hits as a whole.

How did COc1ccc(NC(=O)CSCC(=O)N2CCCc3ccccc32)cc1 do in these assays?
ALR H2O2 inh: 90; GC-A act: inactive; HDAC3 inh: inactive; GC-B act: inactive

What do the screens show for `CCSc1ccc(-c2cc(NC=O)c3ncc(-c4cccc(C(=O)NCCN(C)C)c4)n3c2)cc1`?
GC-A act: inactive; GC-B act: inactive

How did CCC(C)NC(=O)c1ccccc1NC(=O)c1ccc(CSc2ccc(C)cc2)cc1 (stereo not given) do in these assays?
ALR H2O2 inh: 99.5; GC-A act: inactive; HDAC3 inh: inactive; GC-B act: inactive

What do the screens show for `COCCn1c(SCC(=O)Nc2ccc(F)cc2)nc2c([nH]c3ccccc32)c1=O`?
ALR H2O2 inh: inactive; GC-A act: inactive; HDAC3 inh: inactive; GC-B act: inactive

Results for CC(OC(=O)Cn1[nH]c(=O)c2ccccc2c1=O)C(=O)Nc1ccc(F)cc1 (stereo not given) ?
ALR H2O2 inh: inactive; GC-A act: inactive; HDAC3 inh: inactive; GC-B act: inactive

How did COc1cc(/C=C(/NC(=O)c2ccccc2)C(=O)Nc2ccccc2)c([N+](=O)[O-])cc1OC do in these assays?
ALR H2O2 inh: inactive; GC-A act: inactive; HDAC3 inh: inactive; GC-B act: inactive

Results for c1ccc(-c2cc(-c3ccccc3)n3ncnc3n2)cc1 ?
ALR H2O2 inh: inactive; GC-A act: inactive; HDAC3 inh: inactive; GC-B act: inactive

Results for Cc1ccc(C(=O)N2CCCCC2)cc1S(=O)(=O)N1CCOCC1 ?
ALR H2O2 inh: inactive; GC-A act: inactive; HDAC3 inh: inactive; GC-B act: inactive

What do the screens show for `Cc1c(NC(=O)c2cc(-n3cnnc3)ccc2Cl)cccc1-c1nc2ccccc2s1`?
ALR H2O2 inh: 88; GC-A act: inactive; HDAC3 inh: inactive; GC-B act: inactive

Results for COC(=O)c1sc(-c2ccc(C(C)(C)C)cc2)cc1NC(=O)CSCC(=O)O ?
ALR H2O2 inh: 98; GC-A act: inactive; HDAC3 inh: inactive; GC-B act: inactive

Results for CN(C)c1ccc(NC(=O)COC(=O)CCC(=O)c2ccc(F)cc2)cc1 ?
ALR H2O2 inh: 97; GC-A act: inactive; HDAC3 inh: inactive; GC-B act: inactive

How did Cc1cccc(CSc2nc3ccccc3c(=O)n2C)c1 do in these assays?
ALR H2O2 inh: inactive; GC-A act: inactive; HDAC3 inh: inactive; GC-B act: inactive

How did O=C(NCC(c1cccnc1)N1CCN(c2ccc(F)cc2)CC1)C1CCCCC1 (stereo not given) do in these assays?
ALR H2O2 inh: 98; GC-A act: inactive; HDAC3 inh: inactive; GC-B act: inactive

What do the screens show for `Cc1ccc(C(=O)CCS(=O)(=O)c2ccc(Br)cc2)cc1`?
ALR H2O2 inh: inactive; GC-A act: 46; HDAC3 inh: inactive; GC-B act: inactive

Results for O=C(c1ccco1)N1CCN=C1SCc1ccccc1F ?
ALR H2O2 inh: 95; GC-A act: inactive; HDAC3 inh: inactive; GC-B act: inactive

Results for O=C(Nc1cccc(C(F)(F)F)c1)c1csc([C@H]2C[C@H](O)[C@@H](CO)O2)n1 ?
GC-A act: inactive; GC-B act: inactive

Results for CC(C)(C)c1nn(-c2ccccc2)c2[nH]c(=O)c(CNc3ccc4c(c3)OCCO4)cc12 ?
ALR H2O2 inh: inactive; GC-A act: inactive; HDAC3 inh: inactive; GC-B act: inactive

What do the screens show for `COc1ccc(C(=O)NC(=S)Nc2ccc3oc(=O)ccc3c2)cc1[N+](=O)[O-]`?
ALR H2O2 inh: inactive; GC-A act: inactive; HDAC3 inh: inactive; GC-B act: inactive

Results for CC1(C)Cc2cccc(OC(=O)NCCc3ccc(F)cc3)c2O1 ?
GC-A act: inactive; GC-B act: inactive

How did CN(C)c1ccc(NC(=O)CSc2nnc(-c3cccs3)n2Cc2ccco2)cc1 do in these assays?
ALR H2O2 inh: 99; GC-A act: inactive; HDAC3 inh: inactive; GC-B act: inactive

Results for Cc1cc(S(=O)(=O)ON2C(=O)c3ccccc3C2=O)ccc1F ?
ALR H2O2 inh: inactive; GC-A act: 40; HDAC3 inh: inconclusive; GC-B act: inactive

What do the screens show for `COc1cccc(NC(=O)CNc2cc(S(=O)(=O)N3CCOCC3)ccc2N2CCCC2)c1`?
ALR H2O2 inh: inactive; GC-A act: inactive; HDAC3 inh: inactive; GC-B act: inactive

What do the screens show for `O=C1CCCN1CCCNc1ncnc2c1[nH]c1ccc(Cl)cc12`?
ALR H2O2 inh: 98; GC-A act: inactive; HDAC3 inh: inactive; GC-B act: inactive

What do the screens show for `O=C(COC(=O)C1CC(=O)N(Cc2ccccc2)C1)Nc1cccc([N+](=O)[O-])c1` (stereo not given)?
ALR H2O2 inh: inactive; GC-A act: inactive; HDAC3 inh: inactive; GC-B act: inactive

How did CCOc1ccc(CCNC(=O)CS(=O)(=O)Cc2nc(-c3ccc(OC)cc3)oc2C)cc1 do in these assays?
ALR H2O2 inh: inactive; GC-A act: inactive; HDAC3 inh: inactive; GC-B act: inactive

Results for Cc1ccccc1OCC(=O)Nc1ccc(Cc2ccncc2)cc1 ?
ALR H2O2 inh: inactive; GC-A act: inactive; HDAC3 inh: inactive; GC-B act: inactive

How did COc1cc(/C=C2\SC(=S)N(CC(=O)O)C2=O)ccc1OC(=O)c1ccco1 do in these assays?
ALR H2O2 inh: 99; GC-A act: inactive; HDAC3 inh: inactive; GC-B act: inactive

How did CSCC[C@@H](CO)NC(=O)[C@H]1O[C@@H](n2ccc(=O)[nH]c2=O)[C@H](O)[C@@H]1O do in these assays?
GC-A act: inactive; GC-B act: inactive

What do the screens show for `Cc1ccc(C(C2=C(O)CC(C)(C)CC2=O)C2C(=O)CC(C)(C)CC2=O)s1` (stereo not given)?
ALR H2O2 inh: 98.3; GC-A act: inactive; HDAC3 inh: inactive; GC-B act: inactive

How did CC(=O)CSc1nc2ccccc2s1 do in these assays?
ALR H2O2 inh: 98.1; GC-A act: inactive; HDAC3 inh: inactive; GC-B act: inactive

Results for O=C(O)c1ccc(Nc2nc3ccc(Cl)cc3[nH]2)cc1 ?
ALR H2O2 inh: inactive; GC-A act: inactive; HDAC3 inh: inactive; GC-B act: inactive

Results for CCCCCCn1c(N2CCCC2)nc2c1c(=O)[nH]c(=O)n2C ?
ALR H2O2 inh: inactive; GC-A act: inactive; HDAC3 inh: inactive; GC-B act: inactive

Results for COc1ccc(NC(=O)N(C)C[C@H]2OCCCC[C@H](C)Oc3ccc(NS(=O)(=O)c4cn(C)cn4)cc3C(=O)N([C@H](C)CO)C[C@@H]2C)cc1 ?
GC-A act: inactive; GC-B act: inactive

What do the screens show for `Cc1ccc(C(=O)CC(C(=O)O)c2cn(CCC#N)c3ccccc23)cc1` (stereo not given)?
ALR H2O2 inh: 96; GC-A act: inactive; HDAC3 inh: inactive; GC-B act: inactive

What do the screens show for `COC(=O)[C@@]12CCCCC3=C1N(CCC3)C(=O)[C@H]2CC(=O)NCC12CC3CC(CC(C3)C1)C2`?
GC-A act: inactive; GC-B act: inactive

Results for Cc1cc(/C=C(/C#N)C(=O)O)c(C)n1-c1cccc2ccccc12 ?
ALR H2O2 inh: 96; GC-A act: inactive; HDAC3 inh: inactive; GC-B act: inactive

What do the screens show for `Oc1ccc(Cc2ccc(Cl)cc2)c(O)c1`?
ALR H2O2 inh: 96.5; GC-A act: inactive; HDAC3 inh: inactive; GC-B act: inactive

How did Cc1nn(-c2ccccc2)c2nc(-c3ccco3)cc(C(=O)O)c12 do in these assays?
ALR H2O2 inh: 97; GC-A act: inactive; HDAC3 inh: inactive; GC-B act: inactive

What do the screens show for `O=C(O)CN1C(=O)/C(=C\c2cc(Br)ccc2OCc2ccc(Cl)cc2)SC1=S`?
ALR H2O2 inh: 98; GC-A act: inactive; HDAC3 inh: inactive; GC-B act: inactive
